Holding throughout (assay): NCI-60 one-dose screen, 48 h (100 = growth as untreated, 0 = no growth, -100 = all killed)
Holding throughout (settings): 10 µM unless noted

In test [1] the test system is SK-MEL-2 melanoma.
Test [2] deals with EKVX NSCLC.
The subject of test [3] is SN12C renal.
In test [4] the test system is UO-31 renal.
The test system of test [5] is TK-10 renal.
Test [6] concerns ACHN renal.
Test [7] deals with CAKI-1 renal.
In test [8] the test system is A498 renal.
For test [9], the system named is CCRF-CEM leukemia.
Test [10] deals with MOLT-4 leukemia.
Test [11] has as its system SR leukemia.
For test [12], the system named is RPMI-8226 leukemia.
The subject of test [13] is OVCAR-8 ovarian.
Test [14] deals with OVCAR-5 ovarian.
The test system of test [15] is OVCAR-4 ovarian.
Test [16] has as its system SK-OV-3 ovarian.
The test system of test [17] is IGROV1 ovarian.
The test system of test [18] is OVCAR-3 ovarian.
For test [19], the system named is HS 578T breast.
Test [20] has as its system NCI/ADR-RES ovarian.

Each structure is given as a SMILES string. Compounds without any hit were thinned out: in the full panel of roughly 83,000, 20% have a hit.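 Percent growth is the endpoint: 0 to 100 indicates growth inhibition (40 means 60% inhibition), 0 means no net growth, and negative values indicate cell death.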 A number with no mark means an inactive call. The source made the active and inactive calls. The calls were made as follows: active = growth percent below 10; inactive = the rest.

Turning to `COc1ccc2[nH]cc(C3(c4c[nH]c5ccc(OC)cc45)C(=O)Nc4ccc(Cl)cc43)c2c1`, the growth in test [1] was 90.7%; in test [2], 43.5%; in test [3], 91.8%; in test [4], 46.3%; in test [5] it was 107%; in test [6] it was 76%. Further, the growth in test [7] is 62.2%; in test [8], 73.8%; in [9], 15.8%; in [10] it was 5.75% (active); in [11] it was 7.95% (active); in test [12], 36.4%. The growth is 90.4% in test [13]; 89.1% in test [14]; 79.6% in test [15]; 93.4% in [16]; 50% in test [17]; 61.9% in [18]. Moreover, the growth in test [19] is 65.4%; in test [20], 90.1%.

Consider `CCCCCCCCCCCCNC(=O)N[C@H](C(=O)N[C@H]1/C=C/CCNC(=O)/C=C/[C@H](C)NC1=O)C(C)C`, for which the growth in test [1] was 8.32% (active); in [2], 25%; in test [3], -42.4% (active); in [4], 36.7%; in test [5] it was 8.32% (active); in test [6], 16.6%. Also, the growth was 35.8% in test [7]; -55.3% (active) in test [8]; -5.12% (active) in [9]; -29% (active) in test [10]; -22.7% (active) in [11]; 41.1% in test [12]. Besides, the growth is 11.5% in test [13]; -83.7% (active) in test [14]; 3.35% (active) in test [15]; -42.6% (active) in [16]; -32.9% (active) in test [17]; -44.3% (active) in test [18]. Further, the growth in test [19] was 49.5%; in test [20] it was 94.4%.

Take `NS(=O)(=O)c1ccc(CCn2c(SCC(=O)N/N=C/c3cccnc3)nc3ccccc3c2=O)cc1`: the growth in [1] was 92%; in test [2], 96%; in [3], 110%; in test [4] it was 83.6%; in [5] it was 109%; in [6], 102%. For the same compound, the growth in test [7] was 95.6%; in test [8] it was 85.5%; in test [9], 60.3%; in [10], 68.8%; in test [11], 65.3%; in test [12], 49.7%. Moreover, the growth in [13] was 75.1%; in [14], 108%; in test [15], 94.6%; in test [16] it was 115%; in test [17], 104%; in test [18], 84.7%. For the same compound, the growth in [19] was 82.7%; in test [20], 105%.

Regarding `c1cn2cc(-c3ccc4ncn(C5CCCCC5)c4c3)nc(-c3ccc4c(c3)ncn4C3CCCCC3)c2n1`, the growth in [1] is -65.6% (active); in test [2], -13.1% (active); in test [3], -54.6% (active); in [4], -85.4% (active); in test [5], -59.3% (active); in [6], -58.8% (active). Further, the growth in test [7] was 17.2%; in test [8], -88.1% (active); in test [9] it was 4.28% (active); in [10], -30.5% (active); in [11] it was 2.47% (active); in [12], -37.9% (active). The growth in [13] is -24.1% (active); in [14], -24% (active); in [15] it was 2.84% (active); in [16], -71.9% (active); in [17], -41.9% (active); in [18], -85.2% (active). The growth was 3.4% (active) in test [19] and 1.11% (active) in [20].

Consider `O=C1C(Cl)=C(Nc2cccc3ccccc23)C(=O)c2ccccc21`, for which the growth in [1] was 79.1%; in [2] it was 74.4%; in test [3], 80.1%; in test [4] it was 58.5%; in test [5], 95.4%; in test [6], 68.2%. Further, the growth in test [7] is 25.4%; in test [8] it was 77.5%; in test [9], 65.4%; in test [10] it was 64.9%; in [11], 51%; in [12] it was 17.8%. The growth in [13] was 71.5%; in test [14], 134%; in test [15], 58.6%; in test [16] it was 99.1%; in test [17] it was 58.8%; in [18], 39%. Also, the growth is 87.9% in test [19] and 81.2% in [20].

On to `Nc1c(C(=O)Nc2cccc(Cl)c2)sc2nc3c(cc12)C(=O)CCC3`, for which the growth in [1] was 69.7%; in test [2] it was 58.2%; in test [3], 54.4%; in test [4], 57.1%; in test [5], 65%; in test [6], 54.2%. Also, the growth is 40.3% in test [7]; 49.3% in test [8]; 13.5% in test [9]; 57.1% in test [10]; 39.1% in test [11]; 51.8% in [12]. The growth was 75.3% in [13]; 58.3% in [14]; 60.4% in [15]; 35.2% in test [16]; 52.4% in test [17]; 10.3% in test [18]. Also, the growth in [19] was 4.53% (active); in test [20] it was 17.7%.

As for `COc1cc2c(c(OC)c1O)C(=O)C(OC)C(c1ccc(O)c(O)c1)O2` (stereo not given), the growth in test [1] was 46.9%; in test [2] it was 46.8%; in test [3], 26.6%; in [4] it was 44.8%; in test [5] it was 66.1%; in test [6], 21.6%. Also, the growth in test [7] was 28.4%; in test [8], -18.3% (active); in test [9], -5.15% (active); in test [10], 9.18% (active); in [11] it was 10.8%; in test [12] it was -19.3% (active). Also, the growth in test [13] is 17.1%; in [14], 42.5%; in test [15] it was 37.8%; in [16], 46.5%; in [17] it was 14.1%; in test [18], -24% (active). Further, the growth is 24.7% in [19] and 16.6% in test [20].

The values above are taken from PubChem BioAssay (NCI).
